Here are results for 40 compounds from PubChem BioAssay (Tox21).

Activity calls are given as the source filed them. Entries that show only a call come without a potency. Calls follow the shape of the full dose curve.

Muscarinic acetylcholine receptor M1 (Homo sapiens), sequence (P11229 whole entry, looked up): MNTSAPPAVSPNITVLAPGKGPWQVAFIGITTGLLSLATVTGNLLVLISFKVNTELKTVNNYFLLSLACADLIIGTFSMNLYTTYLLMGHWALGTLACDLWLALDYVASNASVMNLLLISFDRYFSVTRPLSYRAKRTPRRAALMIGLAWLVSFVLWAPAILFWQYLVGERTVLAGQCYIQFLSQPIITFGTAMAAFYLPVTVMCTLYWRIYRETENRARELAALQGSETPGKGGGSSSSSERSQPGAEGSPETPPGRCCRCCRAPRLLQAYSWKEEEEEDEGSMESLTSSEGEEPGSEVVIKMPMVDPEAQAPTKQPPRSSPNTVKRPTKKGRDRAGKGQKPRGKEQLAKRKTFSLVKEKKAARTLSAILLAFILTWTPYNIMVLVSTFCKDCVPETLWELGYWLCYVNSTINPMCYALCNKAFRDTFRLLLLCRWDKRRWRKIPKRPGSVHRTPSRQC

For this assay, the target named is Muscarinic acetylcholine receptor M1 (Homo sapiens) (UniProt P11229). Description: Cholinergic receptor muscarinic 1 (CHRM1) small molecule agonists, cell-based qHTS assay (AID 1963589). Also: nearly all actives have a fitted effect of over 35% in size. The following applies: CHRM1-CHO cells, agonist mode, calcium flux fluorescence; series mostly up to 76.8 µM. The source says:
National Center for Advancing Translational Sciences [NCATS]
Division of Preclinical Innovation [DPI]
U.S. Environmental Protection Agency [EPA]
National Institutes of Environmental Health Sciences [NIEHS]
National Toxicology Program [NTP]
U.S. Food and Drug Administration [FDA]
The CHRM1 is a muscarinic receptor. This receptor plays a crucial role in learning and memory processes and has long been identified as a promising therapeutic target for the improvement of cognitive decline in Alzheimer's disease (AD). The CHRM1-CHO cell line stably expressing human muscarinic acetylcholine receptor M1 (CHRM1) can be used for screening agonists and antagonists of interactions between CHRM1 and its ligands. The CHRM1-CHO Calcium Flux Assay is a homogeneous fluorescence-based assay for detecting the intracellular calcium level using FDSS kinetic plate reader system.
CHRM1-CHO cells were dispensed at 1000 cells/3uL/well in 1536-well black-clear bottom plates using a Multidrop Dispenser. After the assay plates were incubated at a 37 C/5% CO2 incubator for 18 h, 3 uL of Dye Loading Buffer was transferred to the assay plate by a Flying Reagent Dispenser. The assay plates were incubated at 37 C for 1h. For agonist mode, 23 nL of compounds dissolved in DMSO, positive controls or DMSO only was transferred to the assay plate by a pin tool. […] Each test compound was measured at 15 concentrations in three independent runs.
A general note: qHTS replaces the single test concentration by a dilution series.
As to `Cc1cc(Br)ccc1NC(=O)CCl`, the Potency result was “inactive”.
On to `O=C(CCCl)NCCc1ccccc1`, for which the Potency entry is “inactive”.
In the case of `CCCC(C)c1ccccc1O` (stereo not given), the Potency entry was “inactive”.
On the same count and under the same terms, the entry for `COc1cc(C)ccc1C(C)C` is “inactive”; for `CN1Cc2cc(C(=O)N3CCC(C4CCNCC4)CC3)ccc2NC(CC(=O)O)C1=O` (stereo not given) it is “inactive”; for `O=CC(=O)c1ccccc1` it is “inactive”.
Regarding `OCCN1C[C@H](O)[C@@H](O)[C@H](O)[C@H]1CO`, the Potency entry was “inactive”.
Same read-out and setting: the entry for `CC(C)CCCCCCOC(=O)c1ccc(C(=O)OCCCCCCC(C)C)c(C(=O)OCCCCCCC(C)C)c1` is “inactive”; for `CCCCCCCCCOC(=O)c1ccccc1C(=O)OCCCCCCCCC` it is “inactive”; for `CC(C)(C)c1cc(CCC(=O)OCCSCCOC(=O)CCc2cc(C(C)(C)C)c(O)c(C(C)(C)C)c2)cc(C(C)(C)C)c1O` it is “inactive”.
`CC(C)(O)C(=O)c1ccccc1`: the Potency entry was “inactive”.
On the same count and under the same terms, in the case of `CC/C(=C\C(=N/O)C(N)=O)C(C)[N+](=O)[O-]` (stereo not given) it was “inactive”.
On to `CCCS(=O)c1ccc2nc(NC(=O)OC)[nH]c2c1` (stereo not given), for which the Potency result is “inactive”.
Same read-out and setting: in the case of `O=Cc1ccc(F)c(Br)c1` it was “inactive”.
On the same count and under the same terms, the entry for `COc1ccc(S(=O)(=O)N2c3ccc(Cl)cc3[C@@](O)(c3ccccc3Cl)[C@H]2C(=O)N2CCC[C@@H]2C(N)=O)cc1OC` is “inactive”.
On the same count and under the same terms, in the case of `O=C(O)c1c(Cl)cccc1Cl` it was “inactive”.
For the compound `C=CCN1CCc2nc(N)sc2CC1`, the Potency entry is “inactive”.
Still for that read-out and setting: the entry for `CCCCCCCC(C)=O` is “inactive”.
As for `CCN(Cc1c(F)cccc1Cl)c1c([N+](=O)[O-])cc(C(F)(F)F)cc1[N+](=O)[O-]`, the Potency entry is “inactive”.
Still for that read-out and setting: in the case of `C=CC(=O)OCCOCCOC(=O)C=C` it was “inactive”.
For `CCCC1CCCC(=O)O1` (stereo not given), the Potency entry is “inactive”.
As for `O=C1CCCC(=O)C1`, the Potency result was “inactive”.
As to `CC(C)(C)C(=O)O`, the Potency entry is “inactive”.
Consider `CCCCCCC(O)CCCCCCCCCCC(=O)OC` (stereo not given), for which the Potency result was “inactive”.
Take `Cc1cccc(C)c1C`: the Potency result was “inactive”.
Still for that read-out and setting: in the case of `Cc1cccc2nccnc12` it was “inactive”; in that of `O=C(O)C(Cc1cc(I)c(O)c(I)c1)c1ccccc1` (stereo not given), “inactive”; in that of `O=C(/C=C/c1ccccc1)OCCCc1ccccc1`, “inactive”.
With `CCC1CO1` (stereo not given), the Potency entry was “inactive”.
Same read-out and setting: the entry for `CC(C)=CCOC(=O)c1ccccc1` is “inactive”; for `Cc1nc(C2CCCCC2)c(-c2ccc(S(N)(=O)=O)c(F)c2)o1` it is “inactive”.
On the same count and under the same terms, in the case of `SCCCCCCCCS` it was “inactive”; in that of `Nc1nc(CC(=O)O)cs1`, “inactive”.
The same measure, in the same setting: in the case of `CN1CCC(=C2c3ccccc3CCc3sccc32)CC1` it was “inactive”.
Take `O=C(O)CC(C(=O)O)S(=O)(=O)O` (stereo not given): the Potency entry is “inactive”.
For the compound `O=C1[C@H](CC[C@H](O)c2ccc(F)cc2)[C@@H](c2ccc(O)cc2)N1c1ccc(F)cc1`, the Potency result is “inactive”.
Same read-out and setting: in the case of `Nc1c2c(nc3ccccc13)CCCC2O` (stereo not given) it was “inactive”; in that of `CCCCC(CC)COC(=O)c1ccccc1O` (stereo not given), “inactive”.
On to `O=C(O)C[C@H](O)C[C@H](O)/C=C/c1c(C2CC2)nc2ccccc2c1-c1ccc(F)cc1`, for which the activation was -0.297% [at 15.8 µM] (inactive).
Regarding `N#CC1(N)CCCCC1`, the Potency result was “inactive”.
